# PubChem BioAssay AID504329 (Southern Research Specialized Biocontainment Screening …, 2011)
# Among all 340,000 compounds or so, about 1,000 (0.29%) were called active. Only a sample is shown. Measured potencies and affinities stand elsewhere. Unmarked numbers belong to inactive results. Rule as the data show it: inconclusive = inhibition above about 27% without an active follow-up result; inactive = below that.
# Assay: NS1A inhibition, H1N1 influenza, cell based functional assay (AID 504329)
# Details: percent inhibition, at 12.5 µM, stronger effect = higher value
row,Compound,inhibition
1,CCN(CC)c1ccc(NC(=O)COC(=O)c2ccc3ccccc3n2)cc1,17.3%
2,COc1ccc(NC(=O)COC(=O)c2ccc3ccccc3n2)cc1,-0.01%
3,O=C(Nc1ccn(CCCNCc2ccccc2)c(=O)n1)OCc1ccccc1,-1.35%
4,COc1cc(CN2CC=C(c3ccc(F)cc3)CC2)cc(OC)c1,-3.66%
5,CCN(CC)c1ccc(CN2CC=C(c3ccc(F)cc3)CC2)cc1,23.1%
6,N[C@@H](Cc1ccc(O)cc1)c1nnc([C@H](CO)NC(=O)C2CCNCC2)o1,-21.5%
7,COc1ccccc1C=NNC(=O)c1ccccc1OCCOc1ccccc1,-1.44%
8,COc1ccc(CCc2nnc(N)s2)cc1OC,-1.61%
9,CCOC(=O)c1cc(-c2ccc(Cl)s2)[nH]n1,0.06%
10,NC(=O)C1CCN(/C=C2\C(=O)NC(=O)N(Cc3ccco3)C2=O)CC1,-5.38%
11,O=C1NC(=O)N(Cc2ccco2)C(=O)/C1=C/C=C/c1ccco1,-3.06%
12,CCN(CC)c1ccc(/C=C2/C(=O)NC(=O)N(Cc3ccco3)C2=O)cc1,7.25%
13,Cn1cccc1/C=C1\C(=O)NC(=O)N(Cc2ccco2)C1=O,3.7%
14,COC(=O)c1ccc(NC(=O)CNS(=O)(=O)c2cccs2)cc1,1.39%
15,COc1cc(NC(=O)c2ccccn2)cc(OC)c1OC,-8.83%
16,COc1ccc(C(=O)N/N=C(\C)CC(=O)Nc2ccccn2)cc1OC,1.35%
17,COc1ccc(C(=O)N/N=C/c2ccccn2)cc1OC,0.68%
18,COc1cc(C(=O)N/N=C(\c2ccccc2)c2ccccn2)cc(OC)c1OC,8.37%
19,COc1ccc(NC(=S)N2CCN(Cc3ccccc3)CC2)c(OC)c1,-3.28%
20,Fc1cccc(-c2oncc2-c2nnnn2-c2ccc(Cl)cc2)c1,12.9%
21,CCOC(=O)c1ccc(NC(=O)CCNS(=O)(=O)c2cc(Br)cnc2N)cc1,1.26%
22,CN1CCN(C2=C(Cl)C(=O)c3ccccc3C2=O)CC1,-8.61%
23,O=C1C(Cl)=C(N2CCC(C(=O)O)CC2)C(=O)c2ccccc21,0.19%
24,C[C@H](CO)N1C[C@H](C)[C@H](CN(C)Cc2ccccc2)Oc2c(NC(=O)Nc3ccc(F)cc3)cccc2C1=O,-3.95%
25,Cc1ccc(C(=O)OCC(=O)c2ccc(Cl)s2)s1,1.17%

row,Compound,inhibition
1,CC1(C)CC(NC(=O)C23CCC(C)(C2Br)C3(C)C)CC(C)(C)N1 (stereo not drawn),-5.71%
2,CCN1C(=O)/C(=C/C=C2/Sc3ccc4ccccc4c3N2CCO)SC1=S,-5.98%
3,CCN1C(c2ccccc2)=C(c2ccccc2)S/C1=C\C=C1/SC(=S)N(C)C1=O,15.8%
4,CCCCCC/C=C/c1ccc(OC)c([C@H]2[C@H]3C=CC[C@@H](C)[C@@H]3C(=O)N2Cc2ccccc2)c1,6.03%
5,CCN1/C(=C/c2ccc3cc(C)ccc3[n+]2CC)Sc2cc(C)ccc21,19.4%
6,CCN1/C(=C\c2ccc3ccccc3[n+]2CC)Sc2cc(C)ccc21,11.8%
7,Cc1cc(C)nc(NS(=O)(=O)c2ccc(NS(=O)(=O)c3ccc(C#N)cc3)cc2)n1,-5.4%
8,COC(=O)CNC(=O)CN(c1ccc(OC)cc1OC)S(=O)(=O)c1ccccc1,-1.66%
9,Cc1cccc(NC(=O)Cn2c(O)c(N=NC(=O)c3ccncc3)c3ccccc32)c1,-15.6%
10,O=C1NC(c2cccs2)Nc2sc3c(c21)CCCC3 (stereo not drawn),3.69%
11,O=C1NC(c2ccncc2)Nc2sc3c(c21)CCCC3 (stereo not drawn),2.95%
12,CN1CCc2c(sc3c2C(=O)NC(c2ccccc2)N3)C1 (stereo not drawn),-3.09%
13,CN1CCc2c(sc3c2C(=O)NC(c2cccs2)N3)C1 (stereo not drawn),1.19%
14,CCCCN1C(=O)/C(=C2\SC(N3CCOCC3)=NC2=O)c2ccccc21,8.19%
15,CCN1C(=O)/C(=C2\SC(N3CCCCC3)=NC2=O)c2ccccc21,14.1%
16,CN1C(=O)/C(=C2\SC(N3CCCCCC3)=NC2=O)c2ccccc21,20.3%
17,CCN1C(=O)/C(=C2\SC(N3CCOCC3)=NC2=O)c2ccccc21,23.1%
18,COC(=O)c1sccc1NC(=O)c1ccc(Br)o1,3.08%
19,Cc1nc2ccccc2c(=O)n1NC(=O)c1cc(Br)ccc1Cl,3.26%
20,CCOC(=O)c1c(NC(=O)CNCCO)sc(C)c1C,-0.57%
21,CN(CCCNC(=O)c1cc2c(=O)[nH]c3ccccc3c2n1C)Cc1ccccc1,-0.58%
22,CCN1CCN(C(=O)c2cc(-c3ccc(Cl)s3)nc3ccccc23)CC1,-3.92%
23,COc1cc(C(=O)OCC(=O)NC(=O)c2cccn2C)ccc1OC(F)F,5.75%
24,COc1ccc2nc(-c3ccccn3)[nH]c2c1,-6.69%
25,COc1ccc(Oc2ccccc2/C=N/O)cc1,-9.31%

row,Compound,inhibition
1,CC(C)(C)c1cc(=O)[nH]c(SCc2ccccc2)n1,-17.8%
2,Cn1nc(C(F)(F)F)c(CO)c1Sc1ccc(F)cc1,5.51%
3,CC[n+]1c(SC)ccc2cc(OC)ccc21,-5.15%
4,CC[n+]1cc(C)ccc1/C=C/c1ccc(N(C)C)cc1,-3.01%
5,CC[n+]1c(/C=C/c2ccc(OC(C)=O)c(OC)c2)ccc2ccccc21,18.9%
6,CN(C)c1ccc(/C=C/c2nc3ccccc3c(=O)[nH]2)cc1,-10.6%
7,CN(C)c1ccc(/C=C/c2ccc3ccccc3n2)cc1,-37.5%
8,CN(CCCS(=O)(=O)[O-])c1ccc(/C=C/c2ccc3ccccc3[n+]2C)cc1,-6.52%
9,C[n+]1c(/C=C/c2ccc3c(c2)OCO3)ccc2ccccc21,8.1%
10,CC[n+]1c(/C=C/c2ccc(OC)c(OC)c2)ccc2ccccc21,3.91%
11,O=C(Nc1nc2ccccc2[nH]1)NC1CCCCC1,-9.13%
12,O=C(N/C=N/OCc1ccc(Cl)cc1Cl)NOCc1c(Cl)cccc1Cl,-13.6%
13,Cc1ccc(S(=O)(=O)NCC(c2ccc3c(c2)OCO3)N2CCN(c3ccccc3)CC2)cc1 (stereo not drawn),-19.9%
14,Cc1[nH]c(C)c(S(=O)(=O)NCc2ccccc2Cl)c1C(=O)N1CCCC1,9.96%
15,c1csc(C(c2nnnn2C2CCCC2)N2CCOCC2)c1 (stereo not drawn),5.59%
16,O=C(CCNC(=O)c1ccccc1Cl)Nc1ccccc1N1CCCC1,-8.83%
17,O=C(NCCN1CCOCC1)c1noc2c1CCc1ccccc1-2,1.97%
18,CCCCCN1C(=O)Cn2c(nc3ccccc3c2=O)C1C (stereo not drawn),4.12%
19,Cc1noc(/C=C/N(C)C)c1S(=O)(=O)N1CCN(c2ccc(F)cc2)CC1,4.41%
20,CC[n+]1ccccc1/C=C/c1ccc(N(C)C)cc1,8%
21,CN(C)c1ccc(/C=C/c2cc[n+](C)c3ccccc23)cc1,58.9%
22,COC(=O)c1ccc(CNC(=O)c2sccc2-c2ccccc2)cc1,4.96%
23,COc1ccc2[nH]c3c(=O)n4c(nc3c2c1)SCC4,-0.07%
24,CCCCc1ccc(NS(=O)(=O)c2cccc(C(=O)N3CCNC(=O)C3)c2)cc1,0.4%
25,Oc1ccc(Nc2ccnc3cc(Cl)ccc23)cc1,3.37%

row,Compound,inhibition
1,Clc1ccc2c(NNc3ccccc3Cl)ccnc2c1,6.7%
2,N/C(=N\N=C\c1ccc2c(c1)OCO2)SC1CC(=O)N(c2ccc(C(=O)O)cc2)C1=O (stereo not drawn),1.14%
3,Cc1ccc(Nc2nc(N3CCOCC3)c3ccccc3n2)cc1,5.53%
4,Fc1ccc(Nc2nc(N3CCOCC3)c3ccccc3n2)cc1,4.75%
5,CCCOc1ccc(C(=O)NCCN2CCOCC2)cc1,-8.97%
6,O=C1C2C3CCCC3=C3CCCC3C2C(=O)N1c1ccc(F)cc1 (stereo not drawn),-3.36%
7,CCOc1ccc(NS(=O)(=O)c2ccc(-c3cnc(C4CC4)o3)cc2)cc1,-5.05%
8,CCSc1nnc(CNc2ccc(C)cc2)n1C,-3.37%
9,Oc1ccc(/C=N/N(Cc2ccccc2)c2ccccc2)c(O)c1O,19.2%
10,Oc1ccc(/C=N/N(c2ccccc2)c2ccccc2)cc1O,1.06%
11,COc1ccc(CCC(=O)N(C)CC(=O)Nc2cc(C)ccc2C)cc1,-11.1%
12,CC(C)OC(=O)c1cc(NC(=O)C2C3C=CC(O3)C2C(=O)O)cc(C(=O)OC(C)C)c1 (stereo not drawn),6.16%
13,O=C1[C@H]2[C@@H](C(=O)N1c1cccc3ccccc13)C1(C(=O)c3ccccc3C1=O)N1CCC[C@@H]21,-0.49%
14,COc1nc(C)nc(NC(=O)NS(=O)(=O)c2ccccc2Cl)n1,-15.1%
15,COc1cc(OC)nc(NC(=O)NS(=O)(=O)c2ccccc2Cl)n1,-10.9%
16,CCc1ccc(/C(C)=N/NC(=O)c2ccccn2)cc1,-11.6%
17,C/C(=N\NC(=O)c1ccccc1OCc1ccc(F)cc1)c1ccccn1,-7.95%
18,C/C(=N/NC(=O)c1ccccn1)c1ccc(O)cc1,-1.61%
19,C/C(=N\NC(=O)c1ccccc1)c1cccc(Br)c1,3.22%
20,O=C(NCCNC(=O)c1ccccc1F)c1ccccn1,-7.82%
21,C/C(=N\NC(=O)c1cccc2ccccc12)c1cccnc1,-8.98%
22,C/C(=N\NC(=O)c1cccc2ccccc12)c1cccs1,-0.84%
23,C/C(=N\NC(=O)c1cccc(Br)c1)c1cccnc1,0.75%
